Data published in PubChem BioAssay AID1159580 (chemical genetic matrix, 2015).
The whole screen tested about 5,500 compounds, of which about 2,000 (36%) were called active. Roughly 18% stayed inconclusive and do not appear here. No stated cut-off is given here; in the data, active means normalized growth mostly below about 0.91 (no sharp cut-off); inconclusive means no clear call, values can overlap the other calls; inactive means mostly above about 0.92. The list shows a part of the results.

Assay: chemical genetic growth profiling, strain panel (AID 1159580);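 further: tested at 20 µM; growth read once vehicle control cultures reached saturation at 30 °C; 1 = growth at the plate median or of vehicle wells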
Conditions: S. cerevisiae deletion strains, growth OD

Measured: normalized growth

C[N+](C)(C)CCOC(=O)CCC(=O)OCC[N+](C)(C)C
inactive: locus YAL040C, strain CLN3, stronger effect = lower value 0.988 | locus YCL061C, strain MRC1 (second series), stronger effect = lower value 1.01 | locus YDR150W, strain NUM1, stronger effect = lower value 1.02 | locus YDR363W, strain ESC2, stronger effect = lower value 1.01 | locus YER002W, strain NOP16, stronger effect = lower value 1.01 | locus YGR229C, strain SMI1, stronger effect = lower value 1.04 | locus YJR075W, strain HOC1, stronger effect = lower value 0.992 | locus YMR263W, strain SAP30, stronger effect = lower value 1 | locus YMR307W, strain GAS1, stronger effect = lower value 1.03 | locus YNL153C, strain GIM3, stronger effect = lower value 1.03 | locus YNL175C, strain NOP13, stronger effect = lower value 1.01 | locus YNL197C, strain WHI3, stronger effect = lower value 1.02 | locus YNL224C, strain SQS1, stronger effect = lower value 1.01 | locus YNL322C, strain KRE1, stronger effect = lower value 0.992 | locus YOR083W, strain WHI5 (second series), stronger effect = lower value 1.02 | locus YPL241C, strain CIN2, stronger effect = lower value 0.987
